# PubChem BioAssay AID1851 (National Center for Advancing Translational Sciences (NCATS), 2009)
# Values joined by “and” are separate entries in the source; they are usually repeats but may differ in a detail not shown here. Equal entries are not always repeated. The whole screen tested about 16,000 compounds, of which about 2,600 (16%) were called active. About 20% were inconclusive and are not listed. Only a sample is shown. Unmarked numbers belong to inactive results. Calls come from the whole dose curve; as a rule, active = well fitted curve in the direction sought with a large enough effect; inconclusive = small, poorly fitted or top-dose-only effect, or effect the other way; inactive = no such curve, though single readings can be large or run the other way.
# Biological target: Cytochrome P450 2D6 (Homo sapiens) (UniProt P10635)
# Test: Cytochrome panel assay with activity outcomes
# Settings: recombinant CYP, pro-luciferin dealkylation, luminescence, p450-cyp2d6; series mostly up to 57.1 µM; activity, negative = inhibition: at the top concentration
# % is set by controls: 0 for no effect and ±100 for the full control effect.
# Sequence of Cytochrome P450 2D6 (Homo sapiens) (P10635 whole entry, looked up): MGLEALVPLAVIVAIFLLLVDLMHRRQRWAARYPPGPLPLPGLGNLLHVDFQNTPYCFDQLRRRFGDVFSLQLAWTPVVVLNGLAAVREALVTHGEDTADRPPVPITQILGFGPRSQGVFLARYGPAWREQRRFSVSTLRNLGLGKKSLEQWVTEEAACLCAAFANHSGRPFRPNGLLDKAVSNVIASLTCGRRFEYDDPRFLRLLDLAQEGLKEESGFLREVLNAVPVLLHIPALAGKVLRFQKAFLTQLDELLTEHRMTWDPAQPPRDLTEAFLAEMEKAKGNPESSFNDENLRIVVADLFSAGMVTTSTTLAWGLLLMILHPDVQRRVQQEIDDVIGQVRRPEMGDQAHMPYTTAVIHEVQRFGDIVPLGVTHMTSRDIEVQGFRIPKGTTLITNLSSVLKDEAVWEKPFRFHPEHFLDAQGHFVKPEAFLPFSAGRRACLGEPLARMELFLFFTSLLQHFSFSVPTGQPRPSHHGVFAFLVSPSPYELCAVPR
Structure (SMILES),"activity, negative = inhibition",AC50
O=C1c2cccnc2C(O)N1C1CCCCC1 (stereo unspecified),5.84%,
CCN1CCc2c(sc(N)c2C(N)=O)C1,-8.92%,
CCOc1cc(NC(=S)Nc2cccc(C)c2)c(OCC)cc1NC(=O)CC(C)C,-15.7%,
O=C(NCCCc1ccccc1)c1cccs1,-14.8%,
CCN(C(=O)CSc1nc2cc(C(=O)OC)ccc2c(=O)n1Cc1ccco1)c1cccc(C)c1,-23.1%,
COc1ccccc1CNc1ncncc1-c1ccccc1C,,10 µM (active)
O=c1cc(-c2ccccc2)oc2cc(O)c(O)c(O)c12,-2.03%,
O=S(=O)(c1cnccc1N1CCN(CCO)CC1)N1CCCC1,10% [at 11.4 µM],
CCOC(=O)C1=C(C)NC(=S)NC1c1cccc(O)c1 (stereo unspecified),-8.2%,
COc1ccc(CN2C(=O)CN(C3CCCCCC3)C(=O)C2c2ccc(OC)c(OC)c2)cc1 (stereo unspecified),-15.6%,
O=C(Cn1cnc([N+](=O)[O-])c1)NCc1ccc(F)cc1,-12.5%,
O=C(O)c1ccccc1-c1ccccc1C(=O)Nc1ccc2c(c1)[nH]c(=O)c1ccccc12,-5.23% [at 11.4 µM],
Cc1cc(C)c(-c2cc([C@H](C)O/N=C3/[C@H]4OC4[C@@H](O)[C@H]4[C@H]3CCn3c(=O)n(-c5ccccc5)c(=O)n34)on2)c(C)c1 (stereo partly specified),-10.5% [at 11.4 µM],
Cc1nn(-c2ccc(F)cc2)c(Cl)c1/C=C(\CCC(=O)O)c1nc2ccccc2s1,-5.38%,
COc1ccc(CNc2ncncc2-c2ccc(C(=O)N(C)C)cc2)c(OC)c1,,20 µM (active)
CCOC(=O)C1=C(CSc2nc3ccccc3s2)NC(=O)NC1c1cc(C)ccc1C (stereo unspecified),-7.88%,
Cc1c(NC(=S)/C=C2\N(C)c3ccccc3C2(C)C)c(=O)n(-c2ccccc2)n1C,-13.2%,
COc1ccccc1CN1CC[C@@]2(CCCN(C(=O)c3c(C)noc3C)C2)C1,15.2%,
CO[C@H]1COC(=O)[C@@H](CCSC)NC(=O)C/C=C\[C@@H](C)[C@H](OC)COC(=O)[C@@H](OCc2ccccc2)/C=C\[C@@H]1C,-4.06% [at 11.4 µM],
COc1ccc(NC(=O)N2CC3(CCN(C(=O)c4cnccn4)CC3)C2)cc1,7.36%,
Nc1nc(SCC(=O)O)[nH]c(=O)c1N,11% [at 11.4 µM],
C/C(CC(=O)NCc1ccco1)=N\NC(=O)Cc1cccc2ccccc12,-5.5%,
COc1cc(OC)c2nc(C)c3c(c2c1)N(c1ccc(O)cc1)CC3,,3.16 µM (active)
CC(C)(N)C(=O)N[C@@H]1C(=O)N2[C@@H]1SC(C)(C)[C@H]2C(=O)O,5.23% [at 11.4 µM],

Structure (SMILES),"activity, negative = inhibition",AC50
COCCNc1ccnc(-c2ccccc2C)n1,-6.07%,
CC[N+](CC)(CC)CCOc1cccc(OCC[N+](CC)(CC)CC)c1OCC[N+](CC)(CC)CC,6.01% [at 25.6 µM],
O=C(N/N=C/c1ccc(O)cc1)c1ccc(COc2cc(Cl)ccc2Cl)o1,-29.6%,
CC(C)(C)C(=O)NC(=S)NCCc1ccccc1,-7.67%,
COC(=O)c1nn(-c2cccc(C(F)(F)F)c2)c(=O)cc1Sc1ccccn1,7.99%,
COc1ccc(C(=O)OC(C)CN2CCN(C)CC2)cc1OC (stereo unspecified),,3.55 µM (active)
CC1(C)CC(=O)c2cn3ncnc3nc2C1,5.99%,
COc1ccc(C(=O)NNC(=S)NC(=O)c2ccco2)cc1,23.2%,
c1ccc(-c2noc(-c3ccc4ccccc4c3)n2)cc1,-26.1%,
COc1ccccc1CN1CCCC2(CCN(C(C)=O)CC2)C1,,3.16 µM (active)
COc1ccc(COC(=O)N/N=C2/C[C@@H](O)[C@@H](O)[C@@H]3[C@H]4C(=O)N(c5ccc(F)cc5F)C(=O)[C@@H]4CC[C@@H]23)cc1,-3.12% [at 11.4 µM],
CC(=O)[C@H]([C@@H](c1ccccc1)N1CCOCC1)N1CCOCC1,-3.05% [at 11.4 µM],
COC(=O)[C@@]1(Cc2ccccc2)[C@H]2c3cc(C(=O)N4CCCC4)n(Cc4c(CO)[nH]cc(C)c4=O)c3C[C@H]2CN1C(=O)c1ccccc1,,12.6 µM (active)
Cc1ccccc1-c1cc(NCCN2CCOCC2)ncn1,-12%,
Cn1cccc1C(=O)N1CCC2(CCCN(Cc3ccccc3)C2)CC1,,10 µM (active)
O=C(c1cccc(F)c1)N1CCC2(CC1)CN(c1cccc(-c3ccccc3)c1)C2,0.562%,
O=C(Cc1ccccc1)NCCSCc1ccc(Cl)cc1,,3.16 µM (active)
O=C(c1ccco1)N1CCC2(CC1)CN(c1ccc(-c3ccccc3)cc1)C2,-3.41%,
CCCCn1c(SC(C)C(N)=O)nc2cc(C(=O)OC)ccc2c1=O (stereo unspecified),28.8%,
COc1ccc2c(c1)Cc1sc(NC(=O)c3ccco3)nc1-2,-9.14%,
COc1ccc(-c2cc(C(=O)Nc3nc4c(C)cccc4s3)c3ccccc3n2)cc1OC,-7.95%,
O=C(Cc1ccccc1)N/N=C/c1cc(Br)c(Br)o1,-11.9%,
CN(C)c1ccc(-c2nccc(NCc3cccs3)n2)cc1,,0.126 µM (active)
C[N+](C)(C)CC(=O)O,3.71%,

Structure (SMILES),"activity, negative = inhibition",AC50
Cc1cccc(CNc2cc(-c3cccc(NS(C)(=O)=O)c3)ncn2)c1,-19.4%,
O=S(=O)(c1ccc(Cl)cc1)c1cnc(-c2cccnc2)nc1-c1ccccc1,-0.701%,
Cc1ccc(C)c(Cn2c(C(=O)OC(C)C)cc3c2ccn3C)c1,-10.6%,
CN(C)c1cc(=O)n2c(n1)SCCC2,-8.3%,
O=C(NN=C1C2CC3CC(C2)CC1C3)c1ccncc1,10%,
Cc1cc(C)cc(Oc2coc3cc(OC(=O)c4cccs4)ccc3c2=O)c1,3.44%,
Nc1ncnc2c1cnn2-c1ccccc1,8.69%,
O=c1oc(-c2ccco2)nc2c1cnn2-c1ccccc1,-9.11%,
COc1ccc2c(C)cc(N3CCOCC3)nc2c1,-26.1%,
NC(N)=Nc1nc(CCN2C(=O)c3ccccc3C2=O)cs1,,15.8 µM (active)
OC1(c2ccc(OC(F)F)cc2)CSC(=Nc2cccnc2)N1C1CC1 (stereo unspecified),,2 µM (active)
Cn1c(CN2CCCC2)nc2cc(NC(=O)C3CCCCC3)ccc21,-1.37%,
CC1=NCC[N@@+]1(CCc1ccccc1)Cc1ccccc1,,0.0501 µM (active)
O=C(Nc1ccc2c(c1)Cc1ccccc1-2)[C@@H]1[C@H](C(=O)O)[C@]2(Cl)C(Cl)=C(Cl)[C@@]1(Cl)C2(Cl)Cl,-10.2% [at 11.4 µM],
Cc1ccc(CCN2CC(C(=O)NC3CCCC3)CC2=O)cc1 (stereo unspecified),-9.43%,
O=C(O)Cc1sc(-c2ccc(Cl)cc2)nc1-c1ccccc1,16%,
Cc1cccnc1NC(=O)C12CCC(C)(C(=O)O1)C2(C)C (stereo unspecified),6.8%,
COCCNc1cc(-c2c(C)noc2C)ncn1,7.09%,
CS(=O)(=O)Nc1cccc(-c2cncnc2-n2ccnc2)c1,-7.9%,
CCCCN(C)C(=O)c1coc(=O)c2ccccc12,23.8%,
C[N+]1(C)CCO[C@](O)(c2ccccc2)C1,0.284% [at 11.4 µM],
N#C/C(=C/c1ccc(N2CCCC2)c([N+](=O)[O-])c1)c1nc2ccccc2[nH]1,,0.2 µM (active)
Cc1cc(C)nc(NC(=O)c2cccc([N+](=O)[O-])c2C)n1,-26%,
OC1CC2CC[C@H](C1)N2CCCN1c2ccccc2Sc2ccc(Cl)cc21 (stereo partly specified),,0.0631 µM (active)

Structure (SMILES),"activity, negative = inhibition",AC50
Nc1nc(SCc2ccccc2Cl)cc(C(=O)O)n1,4.28% [at 11.4 µM],
CC(=O)N1CCN(S(=O)(=O)c2ccccc2)C1c1ccccc1 (stereo unspecified),-7.43%,
COCCN1C(=O)c2ccccc2C(C(=O)Nc2ccc3c(c2)OCCO3)C1c1ccc(F)cc1 (stereo unspecified),-15.1%,
O=C(O)[C@H](CCc1ccccc1)N1C(=O)c2ccccc2C1=O,15.2% [at 11.4 µM],
CCCCCCC(C)n1cc(C(C)=O)c(=O)[nH]c1=O (stereo unspecified),-5.37%,
COCCn1c(=O)c(-c2cn(C)c3ccccc23)nc2cnc(Oc3ccc(OC)cc3)nc21,-4.68%,
CCCCCCCC/C=C\CCCCCCCC(=O)N[C@@H](CO)Cc1ccc(O)cc1,,0.126 µM (active)
C/C(=N\NC(=O)CSCc1ccc(Cl)cc1)c1ccc2c(c1)OCCO2,,0.562 µM (active)
COc1ccc(Oc2c(C=O)c3ccccc3n2C)cc1,2.31%,
Cc1cccc(NC(=O)CSc2nnnn2C)n1,-12.5%,
CC(=O)N1CCN(c2nc(C)nc3sc4c(c23)CCC(C)C4)CC1 (stereo unspecified),-13.3%,
O=C(Nc1ccc(Cl)c(C(F)(F)F)c1)C1CCCN(S(=O)(=O)c2cnc[nH]2)C1 (stereo unspecified),,3.98 µM (active)
COc1ccc(-c2cc(C(F)(F)F)nc(N3CCOCC3)n2)cc1OC,-9.69%,
O=C(COc1ccccc1Cl)Nc1cc(Cl)ccc1Oc1ccccc1,-7.9%,
Cc1ccc(-c2nc3ncccn3c2NC(=O)C2CC2)cc1,-1.06%,
Cn1c(=O)c2c(nc(NCCNc3nc4c(c(=O)n(C)c(=O)n4C)n3C)n2C)n(C)c1=O,14.2% [at 11.4 µM],
CN1Cc2c(N)cccc2[C@H](c2ccccc2)C1,,31.6 µM (active) and 6.31 µM (active)
O=C(C(Cc1ccccc1)N1C(=O)C2C3CCC(C3)C2C1=O)N1CCCCC1 (stereo unspecified),-5.07%,
CC[N+](C)(CC)CCN1C(=O)c2ccccc2S1(=O)=O,-3.94% [at 11.4 µM],
COC(=O)c1cc(C(=O)c2ccc(Cl)cc2Cl)cn1C,9.82%,
CO[C@H]1COC(=O)C/C=C\[C@@H](C)[C@H](OC)COC(=O)CCC[C@@H]1C,17.9% [at 11.4 µM],
N#Cc1cccc(-c2nc(Nc3ccncc3)c3ccccc3n2)c1,-7.94%,
CSc1ccccc1N1CCN(C(=O)Nc2ccc3c(c2)NC(=O)CO3)CC1,7.94%,
CCc1ccc(C2=Nn3c(nnc3-c3cccs3)SC2)cc1,,2.82 µM (active)
